# In PMC12136788:
# Positions count from the first letter of the chain named. Whole data set: some 5,800 sequences, median “enrichment r” near 0.68, cut for the highest 2% near 11. The full list was thinned out, with the highest values kept by preference.
# T1: UNK ZnF1-6 (called full-length) (human, UniProt Q9C0B0 30-357)
# T1 sequence: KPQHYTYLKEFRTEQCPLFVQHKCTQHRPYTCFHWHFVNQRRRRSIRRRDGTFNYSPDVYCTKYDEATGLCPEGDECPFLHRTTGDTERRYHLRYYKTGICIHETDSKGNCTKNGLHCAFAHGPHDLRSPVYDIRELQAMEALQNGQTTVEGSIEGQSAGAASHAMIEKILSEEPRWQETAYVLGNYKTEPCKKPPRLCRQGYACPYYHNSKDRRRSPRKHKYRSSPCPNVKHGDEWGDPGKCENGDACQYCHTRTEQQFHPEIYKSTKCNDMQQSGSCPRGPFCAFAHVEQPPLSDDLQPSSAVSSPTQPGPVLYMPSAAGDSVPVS
# B1: ENSG00000107863:be:win_4801|CDS|ENSG00000107863|bound_else_gene|NA|bound_elsewhere_windowed (ssRNA)
# RNA: GGGAGUUCUACAGUCCGACGAUCUCCAGUCGACUGAGCCCUGAGGUGCAAUCCGUGGCAGAGAGCAAGGGGGACGAGGCAGAUGACGAGAGAAGCGAACUCAUCAGUGAAGGGCGGCCUGUGGAAACCGACAGCGAGAGCGAGCAACAGAGGAUUGAGCAUCA
# B2: chr17:41691520:41691533:+|3pUTR|ENSG00000173812|msi1_unk|total|mutant (ssRNA)
# RNA: GGGAGUUCUACAGUCCGACGAUCGGAACAAAUCUCAAACUGAUCCAUCAGUCAUGCCGCCCGCUGCCGAGCUUGCAACUUAACCGCAGCAGCUGCCCAAUGCCAUGUGAAGUAACAAACUGGUUUUUGGUUUUUUUUUCCCCUCAACAGAGGAUUGAGCAUCA
# B3: chr19:5558166:5561399:-|three_prime_utr|ENSG00000223573|control|control|control (ssRNA)
# RNA: GGGAGUUCUACAGUCCGACGAUCCCAGCUGAUGCACACUGCUUCAGACACUCCUGCUGGAGCCCCAGUCCCUGACAAGGACCUAGGACAUUUUUGCUCCUGCCCAGCCUAUCGGGAGGGAGCCUUGAGCCUUUCAGCUCUGCUCAACAGAGGAUUGAGCAUCA
# B4: ENSG00000070961:be:win_51|CDS|ENSG00000070961|bound_else_gene|NA|bound_elsewhere_windowed (ssRNA)
# RNA: GGGAGUUCUACAGUCCGACGAUCUUUGAAGGAAGCUAAUCAUGAUGGAGACUUUGGAAUUACGCUCGCAGAGCUGCGGGCUCUCAUGGAGCUCAGGUCCACAGAUGCAUUACGAAAAAUACAGGAAAGCUAUGGAGAUGUCUACAACAGAGGAUUGAGCAUCA
# B5: chr16:48080881:48083801:-|three_prime_utr|ENSG00000140798|control|control|control (ssRNA)
# RNA: GGGAGUUCUACAGUCCGACGAUCUGAGUUUGACAAGCCUGAAGUCCUUGCAGAGAAGCCAGAUUCUGCAUUUGCGAUGUUACUAGCAGCAGAAGUCAGAUUGUAGAGGUCCUGGCGGCUGAUUCUAGAGGAGGAAGAGGCUCUCAACAGAGGAUUGAGCAUCA
# B6: chr1:205790044:205790145:-|3pUTR|ENSG00000133065|msi1|FALSE|bound_elsewhere (ssRNA)
# RNA: GGGAGUUCUACAGUCCGACGAUCAGAUUCUUCUGCCUCUUUCUCCUUUCCAGACCCCUACUCUGUGCAGUGCUGACCACAGCUAGAGCCACCGCCCCAUUGCUCAACCAGUAUUUAUUUCCCUAAACGACCCUUCCUCACAUUCAACAGAGGAUUGAGCAUCA
# B7: chr11:107429260:107429366:-|CDS|ENSG00000152404|unk|FALSE|unique (ssRNA)
# RNA: GGGAGUUCUACAGUCCGACGAUCGAGGAAACCCACAUAUUCAGAUAAAGCACAAAAUUGUCAAGAAAGUAGAGAAUCAGACUUAGUAAAAUAUGGUAACAGUUCAAGGGAUAGAUAUGCUACAACAGAUACUGCAAAAAAUAGCAACAGAGGAUUGAGCAUCA
# B8: chr7:5606511:5606625:+|3pUTR|ENSG00000075618|msi1_unk|FALSE|overlapping (ssRNA)
# RNA: GGGAGUUCUACAGUCCGACGAUCGGGUGUCUUGGUCUUUUAUUUUUUGUAAGUGUCAUUUGUAUAACUCUAAACGCCCAUGAUAGUAGCUUCAAACUGGAAAUAGCGAAAUAAAAUAACUCAGUCUGCAGCCCCAGGCCGGCCCAACAGAGGAUUGAGCAUCA
# B9: chr11:62152232:62152344:+|3pUTR|ENSG00000149503|unk|FALSE|unique (ssRNA)
# RNA: GGGAGUUCUACAGUCCGACGAUCUGCUCUGUAAAUAGUUGUUUUAAUUUAGCUGAAUGUUAGCAUUUUAGUCUUUGGCAUUUUAGCGUUUGGGAGGUAGAUUAAUAAAGUAUAUUCCUUCAAGCCUGCUGUUGAUACCAUGAACAACAGAGGAUUGAGCAUCA
# B10: chr15:38352922:38353023:+|3pUTR|ENSG00000166068|msi1|FALSE|unique (ssRNA)
# RNA: GGGAGUUCUACAGUCCGACGAUCUACAUAUAAAUUUAUUUCUUUUGCAGAGCAUUAUAUUACUGGAUGUUUAAUUUACAAAAUAGUUGGGUAAAUGUUCCAACAAACUUUAAAGUACCUUGAAGUCAAAUUGUCUGUUUUUGUCAACAGAGGAUUGAGCAUCA
# B11: chr18:9400975:9401076:+|3pUTR|ENSG00000128791|msi1|FALSE|unique (ssRNA)
# RNA: GGGAGUUCUACAGUCCGACGAUCUAUAAAAAUAGAUAAUGCUCUUGGACACAUUUUGUAUUAUUCAUGAUCUGAAUAGUAGUUAGUUAAAAGAUCAUUUGUAAUAUUAUGAUCAACUGUUAUAAAUUAAGGUCUUAAUACCUUCAACAGAGGAUUGAGCAUCA
# B12: chr15:38352922:38353023:+|3pUTR|ENSG00000166068|msi1|total|mutant (ssRNA)
# RNA: B10 RNA with U83C, A84C
# B13: chr3:46835109:46836203:-|three_prime_utr|ENSG00000160808|control|control|control (ssRNA)
# RNA: GGGAGUUCUACAGUCCGACGAUCUGAAGGCACAAGCUGUUCCAGUAUAAUAAAGAAAAUAAUUAAAUUAAGAAAAGUUAUACUAGAAAUAAGAUAUAGGUAUGAUUAUUAUUAAUCAUUAGUUUGUAGUAUUACUUUGUUCUACAACAGAGGAUUGAGCAUCA
# B14: chr10:104129887:104130138:-|three_prime_utr|ENSG00000197748|control|control|control (ssRNA)
# RNA: GGGAGUUCUACAGUCCGACGAUCAAAAAAUCAUUUCAUUUGGGUAAAAUGAUUUCCUUUUCUUUCUUACUGGGAAAUUGAAGUAGCAUGUCCUCUGAGUUGCAUGUUUUAGAUAAAAAAUUGUUUAAUUUUAGCCUUAAUUGUCAACAGAGGAUUGAGCAUCA
# B15: chr15:76949589:76949706:+|3pUTR|ENSG00000117906|msi1_unk|total|mutant (ssRNA)
# RNA: GGGAGUUCUACAGUCCGACGAUCAUAAAUUUUUGUUUUUGUUCUAAGCCGAUUUAAUUUGGGAACUGACAGGACAAUGUUUUCCGGUUCCGCAUUUUGUUUAAAAACCUUUAAAGAAACCUUCCGAAGGACUCCGACCUCACACAACAGAGGAUUGAGCAUCA
# B16: chr7:38725943:38726055:-|3pUTR|ENSG00000006715|unk|total|mutant (ssRNA)
# RNA: GGGAGUUCUACAGUCCGACGAUCGAAAUUUUGGGGUCCACCGUGAAUAUUUUGUUAUUUAUUUGUUUGGCUCAUUCUUUAUACCGUAAUGGAAACAUAAGUCCCGGAGUCCGAAAUGAAUUUUUCCGACCUCCGUAAAACCAUCAACAGAGGAUUGAGCAUCA
# B17: ENSG00000168003:stop:overlap|stop_codon|ENSG00000168003|stop_codon|NA|stop_codon (ssRNA)
# RNA: GGGAGUUCUACAGUCCGACGAUCCUGACAUCCCAGGGGCUGUAAGUGCCAACAUGACUGUGAAGGUAAGAGUUCUAGAUGGGUAGAAACUGACCGGUGGAGGGUGGGCUGGGCUUGUAGAAGUCUGUACCCAGGGGAGCCCCUCAACAGAGGAUUGAGCAUCA
# B18: chr4:168926953:168927063:+|3pUTR|ENSG00000129116|msi1_unk|FALSE|overlapping (ssRNA)
# RNA: GGGAGUUCUACAGUCCGACGAUCCAAAAGAGUUUUCUAACAAGGUUAAUACCUUAGUUCUUAACAUUUUUUUUCUUUAUGUGUAGUGUUUUCAUGCUACCUUGGUAGGAAACUUAUUUACAAACCAUAUUAAAAGGCUAAUUUCAACAGAGGAUUGAGCAUCA
# B19: chr11:69651696:69651723:+|3pUTR|ENSG00000110092|msi1_unk|FALSE|overlapping (ssRNA)
# RNA: GGGAGUUCUACAGUCCGACGAUCGAGGAUUAGGUUCCAUCCUUUACGUGUUUAAAAAAAAGCAUAAAAACAUUUUAAAAACAUAGAAAAAUUCAGCAAACCAUUUUUAAAGUAGAAGAGGGUUUUAGGUAGAAAAACAUAUUCCAACAGAGGAUUGAGCAUCA
# B20: chr11:69651696:69651723:+|3pUTR|ENSG00000110092|msi1_unk|total|mutant (ssRNA)
# RNA: B19 RNA with U30C, A31C, U83C, A84C, U112C, A113C, U125C, A126C, U129C, A130C
# B21: chr4:67617988:67618115:-|3pUTR|ENSG00000033178|unk|total|mutant (ssRNA)
# RNA: GGGAGUUCUACAGUCCGACGAUCAAAUGCCGAAUGUUAAAAAUUAUUGCCCGGGCCGUCUUUUUUUUUUCCAGAAACCUAAUCCGGGUAUUAAAUUUUGUGUUUUUUUUGUUUUUUUUUUUUAAACAGAAGCAUGUUAUUUCACAACAGAGGAUUGAGCAUCA
# B22: chr4:67617988:67618115:-|3pUTR|ENSG00000033178|unk|FALSE|unique (ssRNA)
# RNA: B21 RNA with C29U, C30A, C50U, C51A, C55U, C56A, C83U, C84A
# B23: chr11:69651733:69651797:+|3pUTR|ENSG00000110092|msi1_unk|FALSE|overlapping (ssRNA)
# RNA: GGGAGUUCUACAGUCCGACGAUCAAAACAUUUUAAAAACAUAGAAAAAUUCAGCAAACCAUUUUUAAAGUAGAAGAGGGUUUUAGGUAGAAAAACAUAUUCUUGUGCUUUUCCUGAUAAAGCACAGCUGUAGUGGGGUUCUAGCAACAGAGGAUUGAGCAUCA
# B24: chr4:138171112:138171219:-|3pUTR|ENSG00000151012|msi1|FALSE|unique (ssRNA)
# RNA: GGGAGUUCUACAGUCCGACGAUCUUUUUUUUUUUCACAUCAGUUUGAUCAGGAAAGUGUAUAACACAUCUUAGAGCAAGAGUUAGUUUGGUAUUAAAUCCUCAUUAGAACAACCACCUGUUUCACUAAUAACUUACCCCUGAUCAACAGAGGAUUGAGCAUCA
# B25: chr4:168926953:168927063:+|3pUTR|ENSG00000129116|msi1_unk|total|mutant (ssRNA)
# RNA: B18 RNA with U54C, A55C, U83C, A84C, U105C, A106C
# B26: chr2:16549458:16552935:-|three_prime_utr|ENSG00000197872|control|control|control (ssRNA)
# RNA: GGGAGUUCUACAGUCCGACGAUCUUGCUACUGGAGUCCUUUAACAACAUCUAUAACGAUAAAAAAUUCCUAAUUGUUUGUGGUAGUAUUUUAAUUCUAGAUGUGUUAUCUCUCUGGGAAGUAUAGUUUAUAGAAACACAAAAUCAACAGAGGAUUGAGCAUCA
# Target: T1, UNK ZnF1-6 (called full-length)
# Assay: nsRBNS (natural sequence RNA bind-n-seq); RBNS binding buffer (assumed for nsRBNS): 25 mM Tris pH 7.5, 150 mM KCl, 3 mM MgCl2, 0.01% Triton X-100, 500 ug/ml BSA, 20 U/ml SUPERase-In, 4 C; UNK is unkempt and MSI1 is Musashi-1; names of the RNAs are library labels; protein concentration not given here; high values mean tight binding
row,Binder,binding signal [enrichment R]
1,B1,0.993
2,B2,0.624
3,B3,0.786
4,B4,0.507
5,B5,1.15
6,B6,1.07
7,B7,1.66
8,B8,1.39
9,B9,110
10,B10,1.48
11,B11,2.18
12,B12,0.824
13,B13,4.03
14,B14,13.5
15,B15,0.382
16,B16,0.419
17,B17,0.906
18,B18,20.1
19,B19,13.5
20,B20,0.444
21,B21,0.765
22,B22,28.1
23,B23,8.88
24,B24,2.58
25,B25,1.12
26,B26,4.45
